In ChEMBL document CHEMBL1961873, “Compounds: GSK PKIS; Assays: Nanosyn kinase panel” (2012):

Assays:
[1] = biological target: RAC-alpha serine/threonine-protein kinase (Homo sapiens) (UniProt P31749); settings: at 0.1 µM
[2] = biological target: RAC-alpha serine/threonine-protein kinase (Homo sapiens) (UniProt P31749); settings: at 1 µM
[3] = biological target: RAC-beta serine/threonine-protein kinase (Homo sapiens) (UniProt P31751); settings: at 0.1 µM
[4] = biological target: RAC-beta serine/threonine-protein kinase (Homo sapiens) (UniProt P31751); settings: at 1 µM
[5] = biological target: RAC-gamma serine/threonine-protein kinase (Homo sapiens) (UniProt Q9Y243); settings: at 0.1 µM
[6] = biological target: RAC-gamma serine/threonine-protein kinase (Homo sapiens) (UniProt Q9Y243); settings: at 1 µM
[7] = biological target: G protein-coupled receptor kinase 6 (Homo sapiens) (UniProt P43250); settings: at 0.1 µM
[8] = biological target: G protein-coupled receptor kinase 6 (Homo sapiens) (UniProt P43250); settings: at 1 µM
[9] = biological target: T1, Rhodopsin kinase GRK7 (Homo sapiens) (UniProt Q8WTQ7); settings: at 0.1 µM
T1 sequence (whole entry): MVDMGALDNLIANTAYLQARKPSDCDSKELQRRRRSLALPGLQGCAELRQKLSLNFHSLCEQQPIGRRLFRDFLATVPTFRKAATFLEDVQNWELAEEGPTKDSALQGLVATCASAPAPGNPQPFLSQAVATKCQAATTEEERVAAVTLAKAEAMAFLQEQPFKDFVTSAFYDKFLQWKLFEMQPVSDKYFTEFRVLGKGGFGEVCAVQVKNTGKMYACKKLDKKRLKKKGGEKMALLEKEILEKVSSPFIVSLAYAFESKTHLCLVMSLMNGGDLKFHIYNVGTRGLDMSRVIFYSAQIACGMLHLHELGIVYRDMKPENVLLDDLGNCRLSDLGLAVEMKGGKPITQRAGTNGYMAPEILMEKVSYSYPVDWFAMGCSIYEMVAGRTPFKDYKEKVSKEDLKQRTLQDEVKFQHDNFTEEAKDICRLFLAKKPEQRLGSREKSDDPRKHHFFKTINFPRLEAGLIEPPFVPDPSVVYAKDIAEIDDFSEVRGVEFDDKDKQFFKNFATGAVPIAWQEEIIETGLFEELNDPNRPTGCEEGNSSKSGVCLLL

[10] = biological target: T1, Rhodopsin kinase GRK7 (Homo sapiens); settings: at 1 µM
[11] = biological target: Serine/threonine-protein kinase MRCK alpha (Homo sapiens) (UniProt Q5VT25); settings: at 0.1 µM
[12] = biological target: Serine/threonine-protein kinase MRCK alpha (Homo sapiens) (UniProt Q5VT25); settings: at 1 µM
[13] = biological target: Serine/threonine-protein kinase MRCK beta (Homo sapiens) (UniProt Q9Y5S2); settings: at 0.1 µM
[14] = biological target: Serine/threonine-protein kinase MRCK beta (Homo sapiens) (UniProt Q9Y5S2); settings: at 1 µM
[15] = biological target: Ribosomal protein S6 kinase alpha-5 (Homo sapiens) (UniProt O75582); settings: at 0.1 µM
[16] = biological target: Ribosomal protein S6 kinase alpha-5 (Homo sapiens) (UniProt O75582); settings: at 1 µM
[17] = biological target: Ribosomal protein S6 kinase alpha-4 (Homo sapiens) (UniProt O75676); settings: at 0.1 µM
[18] = biological target: Ribosomal protein S6 kinase alpha-4 (Homo sapiens) (UniProt O75676); settings: at 1 µM
[19] = biological target: Ribosomal protein S6 kinase beta-1 (Homo sapiens) (UniProt P23443); settings: at 0.1 µM
[20] = biological target: Ribosomal protein S6 kinase beta-1 (Homo sapiens) (UniProt P23443); settings: at 1 µM

G protein-coupled receptor kinase 6 (Homo sapiens), sequence (P43250 whole entry, looked up): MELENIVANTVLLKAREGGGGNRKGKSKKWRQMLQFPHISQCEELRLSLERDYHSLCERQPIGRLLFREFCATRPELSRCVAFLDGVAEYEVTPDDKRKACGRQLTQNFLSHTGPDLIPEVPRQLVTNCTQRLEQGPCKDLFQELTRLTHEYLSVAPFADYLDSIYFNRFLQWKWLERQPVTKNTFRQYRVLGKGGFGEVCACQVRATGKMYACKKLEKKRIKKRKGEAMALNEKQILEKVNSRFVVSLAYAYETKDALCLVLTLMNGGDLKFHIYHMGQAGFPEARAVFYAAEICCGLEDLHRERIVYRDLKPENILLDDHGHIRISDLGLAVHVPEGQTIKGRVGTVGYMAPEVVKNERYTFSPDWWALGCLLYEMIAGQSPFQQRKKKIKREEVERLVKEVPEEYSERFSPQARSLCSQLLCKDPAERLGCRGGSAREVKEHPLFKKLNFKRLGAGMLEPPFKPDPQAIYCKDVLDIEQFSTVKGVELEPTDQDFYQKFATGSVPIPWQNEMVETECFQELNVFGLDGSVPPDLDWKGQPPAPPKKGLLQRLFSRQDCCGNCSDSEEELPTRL
RAC-alpha serine/threonine-protein kinase (Homo sapiens), sequence (P31749 whole entry): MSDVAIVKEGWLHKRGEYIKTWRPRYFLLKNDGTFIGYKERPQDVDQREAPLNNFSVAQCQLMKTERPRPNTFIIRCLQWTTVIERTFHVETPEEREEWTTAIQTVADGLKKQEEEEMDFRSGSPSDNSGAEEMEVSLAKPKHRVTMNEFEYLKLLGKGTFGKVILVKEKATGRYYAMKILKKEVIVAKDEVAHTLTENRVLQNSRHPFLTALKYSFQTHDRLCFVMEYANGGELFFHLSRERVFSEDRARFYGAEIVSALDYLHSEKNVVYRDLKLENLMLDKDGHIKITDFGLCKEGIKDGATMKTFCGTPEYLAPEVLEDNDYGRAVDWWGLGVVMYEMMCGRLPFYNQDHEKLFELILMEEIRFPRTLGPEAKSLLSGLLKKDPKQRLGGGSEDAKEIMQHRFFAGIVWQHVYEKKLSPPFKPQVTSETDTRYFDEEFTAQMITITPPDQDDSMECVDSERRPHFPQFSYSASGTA
Ribosomal protein S6 kinase alpha-5 (Homo sapiens), sequence (O75582 whole entry, looked up): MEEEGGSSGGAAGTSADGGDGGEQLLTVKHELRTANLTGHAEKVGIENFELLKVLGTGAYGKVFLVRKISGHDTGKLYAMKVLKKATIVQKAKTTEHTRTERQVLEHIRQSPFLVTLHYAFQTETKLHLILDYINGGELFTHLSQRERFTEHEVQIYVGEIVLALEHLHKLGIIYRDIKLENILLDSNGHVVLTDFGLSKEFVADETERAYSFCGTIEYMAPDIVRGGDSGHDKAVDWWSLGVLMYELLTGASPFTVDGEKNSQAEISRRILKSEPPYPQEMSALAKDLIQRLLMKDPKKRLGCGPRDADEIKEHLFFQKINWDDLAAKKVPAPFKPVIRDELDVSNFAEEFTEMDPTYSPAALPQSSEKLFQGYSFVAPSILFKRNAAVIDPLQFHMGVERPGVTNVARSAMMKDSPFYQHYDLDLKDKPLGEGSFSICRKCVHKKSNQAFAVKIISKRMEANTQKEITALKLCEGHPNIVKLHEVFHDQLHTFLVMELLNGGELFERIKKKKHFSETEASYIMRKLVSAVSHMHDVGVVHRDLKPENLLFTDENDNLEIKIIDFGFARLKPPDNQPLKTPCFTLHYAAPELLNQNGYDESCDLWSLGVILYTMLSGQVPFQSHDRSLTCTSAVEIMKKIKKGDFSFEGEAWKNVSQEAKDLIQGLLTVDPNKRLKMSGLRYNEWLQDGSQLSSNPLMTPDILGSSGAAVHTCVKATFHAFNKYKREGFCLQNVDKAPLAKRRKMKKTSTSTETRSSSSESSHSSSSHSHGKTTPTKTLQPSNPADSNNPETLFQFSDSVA
Ribosomal protein S6 kinase alpha-4 (Homo sapiens), sequence (O75676 whole entry, looked up): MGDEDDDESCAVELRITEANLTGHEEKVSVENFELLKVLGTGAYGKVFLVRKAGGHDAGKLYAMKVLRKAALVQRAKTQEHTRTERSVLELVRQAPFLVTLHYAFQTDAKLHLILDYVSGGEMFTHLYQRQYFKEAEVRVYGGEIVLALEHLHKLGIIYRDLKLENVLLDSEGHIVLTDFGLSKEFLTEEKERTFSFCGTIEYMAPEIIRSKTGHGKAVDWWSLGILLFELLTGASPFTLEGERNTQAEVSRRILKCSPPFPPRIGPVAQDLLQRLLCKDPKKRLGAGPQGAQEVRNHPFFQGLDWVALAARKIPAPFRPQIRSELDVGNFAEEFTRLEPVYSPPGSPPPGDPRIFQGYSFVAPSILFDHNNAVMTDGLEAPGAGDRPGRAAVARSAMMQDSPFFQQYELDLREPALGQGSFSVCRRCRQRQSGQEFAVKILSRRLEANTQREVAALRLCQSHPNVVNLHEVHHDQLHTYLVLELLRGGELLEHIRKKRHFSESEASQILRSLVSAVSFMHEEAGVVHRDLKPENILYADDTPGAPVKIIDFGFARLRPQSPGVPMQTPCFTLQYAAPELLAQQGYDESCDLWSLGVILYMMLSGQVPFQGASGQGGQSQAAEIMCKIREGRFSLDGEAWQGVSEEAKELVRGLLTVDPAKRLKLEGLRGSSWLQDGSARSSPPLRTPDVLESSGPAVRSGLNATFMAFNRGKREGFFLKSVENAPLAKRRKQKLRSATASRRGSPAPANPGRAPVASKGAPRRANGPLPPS
Ribosomal protein S6 kinase beta-1 (Homo sapiens), sequence (P23443 whole entry, looked up): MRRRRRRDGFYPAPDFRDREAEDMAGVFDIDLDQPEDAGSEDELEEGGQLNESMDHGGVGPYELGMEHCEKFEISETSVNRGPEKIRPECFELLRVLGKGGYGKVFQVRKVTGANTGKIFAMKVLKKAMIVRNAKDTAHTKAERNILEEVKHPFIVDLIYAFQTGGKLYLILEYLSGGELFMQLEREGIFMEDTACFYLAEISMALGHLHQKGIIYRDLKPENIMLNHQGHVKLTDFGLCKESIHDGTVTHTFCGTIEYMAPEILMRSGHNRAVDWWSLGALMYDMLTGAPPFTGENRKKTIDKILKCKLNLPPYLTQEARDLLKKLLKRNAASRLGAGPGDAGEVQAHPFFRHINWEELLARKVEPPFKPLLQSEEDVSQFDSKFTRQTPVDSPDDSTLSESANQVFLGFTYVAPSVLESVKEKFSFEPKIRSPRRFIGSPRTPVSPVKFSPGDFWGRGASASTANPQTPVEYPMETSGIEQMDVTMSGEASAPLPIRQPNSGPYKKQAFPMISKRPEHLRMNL
Serine/threonine-protein kinase MRCK alpha (Homo sapiens), sequence (Q5VT25 whole entry): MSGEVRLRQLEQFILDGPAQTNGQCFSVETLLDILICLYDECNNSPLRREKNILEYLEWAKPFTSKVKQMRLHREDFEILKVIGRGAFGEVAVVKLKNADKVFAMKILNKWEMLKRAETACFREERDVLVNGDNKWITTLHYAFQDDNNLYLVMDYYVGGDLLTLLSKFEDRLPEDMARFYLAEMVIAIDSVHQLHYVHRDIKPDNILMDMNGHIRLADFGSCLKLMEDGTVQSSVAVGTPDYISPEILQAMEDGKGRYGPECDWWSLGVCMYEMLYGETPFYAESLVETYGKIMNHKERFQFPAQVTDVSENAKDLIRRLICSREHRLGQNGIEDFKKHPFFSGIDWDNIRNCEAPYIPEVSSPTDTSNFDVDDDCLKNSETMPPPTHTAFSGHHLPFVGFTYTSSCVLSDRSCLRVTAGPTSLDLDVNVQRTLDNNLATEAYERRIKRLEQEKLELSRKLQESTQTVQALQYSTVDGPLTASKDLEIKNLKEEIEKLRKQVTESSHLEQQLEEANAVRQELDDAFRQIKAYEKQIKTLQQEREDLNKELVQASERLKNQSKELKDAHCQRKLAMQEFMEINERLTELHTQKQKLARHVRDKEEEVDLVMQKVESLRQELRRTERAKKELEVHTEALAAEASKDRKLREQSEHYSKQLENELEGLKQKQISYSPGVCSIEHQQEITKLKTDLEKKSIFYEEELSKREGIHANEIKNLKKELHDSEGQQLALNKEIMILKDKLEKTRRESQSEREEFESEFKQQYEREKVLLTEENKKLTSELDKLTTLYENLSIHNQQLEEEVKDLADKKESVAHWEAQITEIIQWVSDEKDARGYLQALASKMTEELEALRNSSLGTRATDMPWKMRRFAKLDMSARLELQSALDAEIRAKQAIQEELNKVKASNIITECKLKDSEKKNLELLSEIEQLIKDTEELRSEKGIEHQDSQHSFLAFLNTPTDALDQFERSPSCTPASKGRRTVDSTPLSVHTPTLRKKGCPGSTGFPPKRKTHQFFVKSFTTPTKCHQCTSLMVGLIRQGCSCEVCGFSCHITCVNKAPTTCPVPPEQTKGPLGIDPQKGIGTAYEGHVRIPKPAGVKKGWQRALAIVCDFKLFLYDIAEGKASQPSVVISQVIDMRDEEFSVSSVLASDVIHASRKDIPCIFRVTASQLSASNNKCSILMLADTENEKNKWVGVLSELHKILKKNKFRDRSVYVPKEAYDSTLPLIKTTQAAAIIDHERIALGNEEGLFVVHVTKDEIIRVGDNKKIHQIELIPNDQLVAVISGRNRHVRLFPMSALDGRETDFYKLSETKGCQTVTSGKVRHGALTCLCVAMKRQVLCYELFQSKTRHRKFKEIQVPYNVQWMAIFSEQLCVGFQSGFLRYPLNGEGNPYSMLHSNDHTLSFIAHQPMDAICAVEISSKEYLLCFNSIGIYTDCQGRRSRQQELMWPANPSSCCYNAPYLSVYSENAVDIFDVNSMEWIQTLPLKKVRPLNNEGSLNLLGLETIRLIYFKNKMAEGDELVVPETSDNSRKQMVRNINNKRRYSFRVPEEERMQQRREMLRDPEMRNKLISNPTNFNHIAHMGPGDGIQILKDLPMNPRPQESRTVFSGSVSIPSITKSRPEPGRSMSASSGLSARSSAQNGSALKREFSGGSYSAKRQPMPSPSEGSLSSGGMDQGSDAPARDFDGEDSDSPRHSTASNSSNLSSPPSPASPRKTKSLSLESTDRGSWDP

| SMILES | inhibition [1] | inhibition [2] | inhibition [3] | inhibition [4] | inhibition [5] | inhibition [6] | inhibition [7] | inhibition [8] | inhibition [9] | inhibition [10] | inhibition [11] | inhibition [12] | inhibition [13] | inhibition [14] | inhibition [15] | inhibition [16] | inhibition [17] | inhibition [18] | inhibition [19] | inhibition [20] |
| --- | --- | --- | --- | --- | --- | --- | --- | --- | --- | --- | --- | --- | --- | --- | --- | --- | --- | --- | --- | --- |
| FC(F)(F)c1cccc(-c2nn3ncccc3c2-c2ccnc(Nc3ccc4c(c3)OCCO4)n2)c1 | 0.59% | 1.44% | 2.75% | 1.12% | 1.47% | 0.72% | -1.22% | -2.46% | 1.8% | 1.11% | 0.13% | 0.81% | -0.8% | 1.29% | 1.59% | 1.24% | 0.3% | 3.51% | 1.22% | -0.48% |
| COc1cc(Nc2nccc(Nc3ccc4c(C)n[nH]c4c3)n2)cc(OC)c1OC | 0.02% | 1.09% | 0.52% | 1.19% | 0.72% | 1.18% | -0.47% | -4.13% | 1.14% | -1.95% | 1.61% | -0.15% | 1.88% | 1.78% | 3.58% | 2.96% | 1.54% | 2.58% | 0.65% | 1.09% |
| COc1ccc2[nH]c3c4[nH]c5ccc(OC)cc5c4c4c(c3c2c1)C(=O)NC4=O | 0.56% | 4.28% | 1.45% | 2.54% | 1.39% | 2.7% | 20.2% | 41.2% | 22.7% | 26.6% | 0.84% | 11.8% | -0.86% | 2.96% | 18.7% | 48.4% | 11.8% | 45.3% | 45.6% | 83.6% |
| CCCN(CCS(C)(=O)=O)Cc1ccc(-c2ccc3ncnc(Nc4ccc(OCc5cccc(F)c5)c(Cl)c4)c3c2)o1 | 0.19% | 0.93% | 1.03% | 0.88% | 0.64% | 0.93% | 5.12% | 1.91% | -0.29% | 0.79% | -1.08% | 0.54% | -0.36% | 0.64% | 7.14% | 6.79% | 1.76% | 1.8% | 1.21% | 1.92% |
| CNC(=O)c1cc(-c2ccc(F)cc2)cc(-c2ccc(S(=O)(=O)N3CCCC3)cc2)c1N | 0.66% | 0.31% | 1.23% | 1.37% | 0.7% | 3.34% | 1.55% | 2.77% | 9.52% | 2.15% | 1.92% | 0.6% | -1.06% | -0.2% | 9.11% | 8.3% | 1.23% | 1.99% | 0.63% | 1.47% |
| NC(=O)c1sc(-n2cnc3ccc(C(F)(F)F)cc32)cc1OCc1ccccc1Br | 0.43% | 0.68% | 2.44% | 2.18% | 0.75% | 1.39% | 5.91% | 9.67% | 4.43% | 14.5% | -0.03% | 1.97% | 0.62% | 3.16% | 4.33% | 4.75% | 3.18% | 5.34% | 1.25% | 2.28% |
